Experimental data published in the supplement of paper PMC6555819.

system: VDR:RXRa (NR concentration 270 nM, RXRa partner concentration 90 nM); test: PBM binding z-score (relative to random genomic background probes); higher = stronger binding; sequences stand for … in GC…GCGATTGACAGCGTAGAATGAAGG
Method: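 Protein-binding microarray (Agilent 4x180K custom design, double-stranded 60-nt probes: 5' GC cap, 34-nt variable region, 24-nt constant primer region; full probe sequence given). Purified or IVT nuclear receptor:RXRα heterodimers (3:1 NR:RXRα, mostly 270:90 nM) or homodimers were incubated for 1 h in PBS with 2% milk and no ligand, then detected with Alexa488 antibodies. Fluorescence from o1-orientation probes (~5 replicates averaged) was converted to z-scores against 500 random hg19 background probes. Variable regions are seed direct-repeat (DR0–DR5) sites, all their single-nucleotide variants and half-site ablations.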

Sequence | PBM binding z-score
GTTACAGGGTCAAGGCCAGAGTACGCGTATTGAT | 4.45
TAGCCTAGGTCACATCGGGCCAGTATACGCTATA | 2.43
CCTGCGAGGTCATGGTCAGCTAATCTACAGTATG | 5.17
TCTCGGAGGAAACGAAAGGTCAGAGCTCGACATC | 2.44
CCTTACGGGTAACGAGGTTATAGCACGACGAGCG | 1.38
CCTGCTAGGTCAAAGGTCAGCTAAAGCAGCTCGC | 5.81
TATAAAGGGTCAAAGGCCAGAGTACGAATGTCGA | 4.86
AGTCAAAGTTCAGGACGACGTAACGTAAAGCACG | 2.18
TAGCCTAAGTCATGCGGGCCAGTATAGTGTCGGC | -0.392
AGAATGAGGTTACTAAAGATCAGGGAAACGCTTG | 0.79
TTGCCTAGGTCATTGGGCCAGTATAGTACGCATC | 2.27
GCTGCGAGGTCAACTGATGGTCAGCTAAAGCTCG | 5.48
CGAACTAGGTCATCCAGGACCGTGAATACATTGA | 2.39
CCTACTGGGCCATTCAGAGGTCAATGATCATATG | 3.4
ATATGTAGGTTAGCTGGGGTCATTCACACTAGGC | 6.32
CCTCGGAGGACAGAAGGTCAAAGCTGTCCGCTTT | 2.84
CACACTAGGTCACAGAGGTCAAAGTCCGTGCGTA | 8.14
CCGAGTAGGTTACTAGGGGGCATTCAGTGCGAAT | 5.13
GCTGCTAGGTCAACTGATGGTCAACTAAAGCTCG | 2.07
AGTCAAAGGTCATCTAGGTAACGTAAGATATGCT | 6.04

Sequence | PBM binding z-score
CGTCCGAGGTCATAGGAGGTCAGTGAAGACAGAT | 7.1
TGAATGAGGTTAAATATCAGGGAACGTGGCGTCG | 1.54
CGTCAAAGTTCAACTAAGGTTACGTAAAGCACGC | 6.11
CGAACTAGGTCATCCAGGTCAGTGAATACATTGA | 6.41
ATATGTAGGTTAAGCGTCATTCAGGTTGGTTCGC | 0.888
ATATGTAGGATAGCTGGGGTCATTCAGACTAGGC | 4.86
ATATGTAGGTTGGGGTCATTCAGAAAGTAGGGAA | 6.03
CCTACTGGGCCTAAGGTCATTGATTCCAATGCTC | 3.34
TCGCCTAGGTCATGGGCCAGTATACCACGCGAAC | 2.09
CCTCGGAGGTCAACAGGAGGTCAGAGCTGCCAGA | 6.19
CCTTAAGGGTCACGAGGTTATAGCACGACGAGCG | 6.02
AATACAAGGTCATCGTAGGCCAGAGTACGCACAG | 5.17
ACGCGGAGGACAAAGGTCAGAGCTACGCCAGTGA | 3.14
TCTCGGAGGACACAAAGGTCAGAGCTTTCCAGAG | 3.68
CCTTACGGGTCACGTGGTTATAGCACGACGAGCG | 3.94
CTATGTGGGTTAAGGGGGTCATTCAGTTTGAAAG | 7.5
CCTACTGGGCCACTAAAGGTCATTGATTCAGTGA | 4.05
ATCGAAAGGTCAAGGTGAGTATAGAGAAAGGGAA | 5.32
CCTACTGGGCCAAAGGTGATTGATTCCAATGCTC | 0.0696
TATCAAAGTTCAAAGGTAACGTAAGTATCCACAC | 5.28
